Data published in PubChem BioAssay (NCATS).
Records with an inconclusive call do not appear. The source made the active and inactive calls. The call rests on the fitted dose curve; in most records, active means well fitted inhibition curve with a large enough effect; inconclusive means small, poorly fitted or top-dose-only effect; inactive means flat fitted curve, though single readings scatter.

Assays:
Assay in all cases: qHTS profiling for inhibitors of Plasmodium falciparum proliferation (AID 504749); further: nearly all actives have a fitted effect of over 60% in size
Conditions in all cases: P. falciparum in erythrocytes, SYBR Green DNA, 72 h; series mostly up to 28.7 µM
CP262 = test system: CP262
In short: (§1)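 Infected RBCs, 0.3% parasitemia/2.5% Hct final; cpd 72 h, 37 C, 5% CO2; lysis buffer with saponin/triton/SYBR Green I, o/n RT dark; FI 485/535; norm. to artemisinin (0.29 uM) and DMSO.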

CP265 = test system: CP265
In short: as §1

CP266 = test system: CP266
In short: as §1

CP268 = test system: CP268
In short: as §1

CP269 = test system: CP269
In short: as §1

CP286 = test system: CP286
In short: as §1

CP291 = test system: CP291
In short: as §1

CP297 = test system: CP297
In short: as §1

CP305 = test system: CP305
In short: as §1

CP315 = test system: CP315
In short: as §1

CP325 = test system: CP325
In short: as §1

CP329 = test system: CP329
In short: as §1

CP335 = test system: CP335
In short: as §1

DFO2036 = test system: DFO2036
In short: as §1

DIV14 = test system: DIV14
In short: as §1

DIV17 = test system: DIV17
In short: as §1

DIV30 = test system: DIV30
In short: as §1

Dd2 = test system: Dd2
In short: as §1

ECU = test system: ECU
In short: as §1

FAB9 = test system: FAB9
In short: as §1

GB4 = test system: GB4
In short: as §1

HB3 = test system: HB3
In short: as §1

ICS = test system: ICS
In short: as §1

N140 = test system: N140
In short: as §1

P93_24 = test system: P93_24
In short: as §1

P94_40 = test system: P94_40
In short: as §1

PAD = test system: PAD
In short: as §1

PC15 = test system: PC15
In short: as §1

PC26 = test system: PC26
In short: as §1

PC49 = test system: PC49
In short: as §1

SC27B = test system: SC27B
In short: as §1

TAB109 = test system: TAB109
In short: as §1

TAB113 = test system: TAB113
In short: as §1

TAB165 = test system: TAB165
In short: as §1

Measured: Potency
Potency means the concentration at half of the fitted maximal effect.

CC(C)C[C@@H](NC(=O)[C@H](Cc1ccccc1)NC(=O)c1cnccn1)B(O)O
active: CP262 0.0953 µM | CP265 0.112 µM | CP266 0.169 µM | CP268 0.0953 µM | CP269 0.135 µM | CP286 0.0631 µM | CP291 0.135 µM | CP297 0.269 µM | CP305 0.675 µM | CP315 0.19 µM | CP325 0.135 µM | CP329 0.0953 µM | CP335 0.0953 µM | DFO2036 0.1 µM | DIV14 0.426 µM | DIV17 0.301 µM | DIV30 0.19 µM | Dd2 0.1 µM | ECU 0.126 µM | FAB9 0.141 µM | GB4 0.107 µM | HB3 0.0794 µM | ICS 0.0447 µM | N140 0.0708 µM | P93_24 0.0794 µM | P94_40 0.112 µM | PAD 0.112 µM | PC15 0.0794 µM | PC26 0.213 µM | PC49 0.141 µM | SC27B 0.1 µM | TAB109 0.0355 µM | TAB113 0.1 µM | TAB165 0.112 µM
